Screening data deposited in PubChem by several laboratories.
E coli growth-1 – bacterial growth inhibition, counter-screen for AddAB inhibitors; AID 449728; inhibition, % at 11.9 µM; E. coli V3065 growth, OD600 absorbance, 18 h; 0.27% of 330,000 active;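 active = inhibition above the campaign's mean inhibition across all tested compounds plus 3 SD, cut at about 9.9% in these data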;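 note: uninfected addAB+ strain grown without phage in ampicillin broth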
E coli growth-2 – E. coli growth inhibition | Escherichia coli growth, OD600, 23 h; stronger effect = lower value | 0.21% of 330,000 active | OD600 absorbance (no concentration beside the values);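 active = OD600 absorbance below the run mean of sample wells minus 3.6 SD, in any replicate, cut at about 0.56 in these data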
AddAB inh – less growth of phage-infected E. coli with AddAB; 0.29% of 330,000 active; inhibition, % at 11.9 µM; E. coli expressing H. pylori AddAB, absorbance growth; in the data active = inhibition above about 12%
phage Ecoli inh – E. coli growth loss with phage present; growth absorbance; inhibition, % at 11.9 µM; 0.26% of 360,000 active; AID 651602; in the data active = inhibition above about 11%
Tat export inh – E. coli Tat transport inhibition. AID 488895. E. coli MC4100 TorA-mCherry Tat export, fluorescence. inhibition, % at 10 µM. 0.036% of 340,000 active;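 active = mean replicate inhibition at least 50% and at least half of replicates individually reaching 50%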;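 note: exported cargo escapes ClpAP degradation while cytoplasmic cargo is degraded and loses fluorescence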
AddAB confirm – growth loss of T4-infected E. coli expressing H. pylori AddAB, confirmed. shares compounds with AddAB inh. E. coli V3065 expressing H. pylori AddAB, T4 phage, OD; T4 phage with gene 2 nonsense mutations. inhibition, % at 11.9 µM. 64% of 880 active. AID 488942;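 active = mean inhibition above a set limit taken from the earlier primary screen, cut at about 13% in these data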;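 note: higher means less bacterial growth since AddAB block lets phage replicate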
RecBCD counter – AddAB counter-screen: growth loss of RecBCD+ E. coli infected with mutant T4 phage. shares compounds with AddAB inh. 73% of 880 active. AID 488955. inhibition, % at 11.9 µM. E. coli V66 + mutant T4 phage, OD growth;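 active = mean inhibition above the mean of solvent-only control wells plus 3 SD, cut at about 4% in these data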;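 note: optical density read after an 18 h incubation at 37 °C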
Bact viability – counter-screen: bacterial growth inhibition. shares compounds with AddAB inh. bacterial viability, absorbance (AddAB counterscreen). inhibition, % at 11.9 µM. 35% of 880 active; in the data active = inhibition above about 25%
RecBCD conf – confirmation: growth loss of phage-infected RecBCD+ E. coli (RecBCD inhibitor screen); shares compounds with phage Ecoli inh; E. coli V66 + T4 2- phage, growth OD; inhibition, % at 11.9 µM; 45% of 890 active; AID 651982;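 active = mean inhibition over triplicates exceeding the hit threshold derived in the original primary screen, cut at about 11% in these data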
Ecoli viability – counter-screen for RecBCD inhibitors: inhibitors of bacterial viability; 29% of 890 active; AID 651983; E. coli viability, absorbance (OD) growth; inhibition, % at 11.9 µM; shares compounds with phage Ecoli inh; in the data active = inhibition above about 20%;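 note: E. coli strain V66 grown with compound alone and no phage infection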
AddAB phage OD – growth loss of phage-infected AddAB E. coli, RecBCD counter-screen | E. coli expressing H. pylori AddAB + T4 phage, OD growth; gene 2 mutant T4, recBCD-deleted host | 45% of 890 active | shares compounds with phage Ecoli inh | AID 651984 | inhibition, % at 11.9 µM;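 active = mean inhibition above the solvent-only control wells' mean plus 3 SD, cut at about 22% in these data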;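 note: higher means less bacterial growth from phage killing when AddAB is blocked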
A number is an active result; 0 = inactive; - = no result given. In the library only some 0.51% were active in any assay of this set; here they are far more common.

SMILES	E coli growth-1	E coli growth-2	AddAB inh	phage Ecoli inh	Tat export inh	AddAB confirm	RecBCD counter	Bact viability	RecBCD conf	Ecoli viability	AddAB phage OD
CN(C)c1ccc(C=c2c3ccccc3n3c2cc(-c2ccc(Cl)cc2)[n+]3C)cc1	-	-	-	0	0	-	-	-	-	-	-
O=C(NNC(=O)c1cc(Br)ccc1Cl)c1csc(N2CCOCC2)n1	0	0	0	0	0	-	-	-	-	-	-
CC1(C)CC(=O)C2=C(C1)OC(N=CN1CCOCC1)=C(C#N)C2c1ccccc1 (centres undefined)	-	0	-	-	-	-	-	-	-	-	-
CC(C)COc1ccc(Cc2cnc(N)nc2N)cc1	0	0.24	12	16	0	0	9.2	0	0	0	0
COC(=O)/C(=C\c1ccc([N+](=O)[O-])o1)NC(=O)c1ccccc1	0	0	0	0	0	-	-	-	-	-	-
COc1cc(C=NNC(=O)c2ccncc2)ccc1OCCN1CCCCC1	-	0	-	-	-	-	-	-	-	-	-
CCCCNC1=CC(=O)C(=O)c2ccccc21	25	0.42	29	21	0	32	9.9	0	13	0	22
Cc1cc(C)c(NC(=O)c2cn3c4c(c(N5CCN(C)CC5)c(F)cc4c2=O)OCC3C)c(C)c1 (centres undefined)	97	0.049	97	97	0	101	100	101	99	100	101
C=CCc1cccc(/C=N/NC(=O)CNc2ccccc2OC)c1O	0	-	13	14	0	16	10	0	0	0	0
Nc1c(Cl)ncnc1N/N=C/c1ccc2ccccc2n1	24	-	27	26	0	23	18	0	11	0	0
CC(=O)c1cn(CC(=O)Nc2ccc(C)cc2)c2ccccc12	11.1	0	14.4	11.2	0	0	0	0	0	0	0
CCCC(=O)NC(c1ccc(Cl)cc1Cl)c1ccc2cccnc2c1O (centres undefined)	27	-	20	24	0	20	20	0	16	0	25
CCCCCC(CC(=O)NO)C(=O)NC(C(=O)N1CCCC1CO)C(C)C (centres undefined)	22	0	22	25	0	19	24	0	18	0	0
COc1ccc(OCC(=O)NN=Cc2ccncc2)cc1	-	0	-	-	-	-	-	-	-	-	-
CCN1C(=O)C2C(c3ccc(Cl)cc3)N3C(=O)CN(CCOC)C(=O)[C@@]3(C)C2C1=O (some centres undefined)	-	0	-	-	-	-	-	-	-	-	-
O=C(Nc1nnc(-c2cccs2)o1)c1cccc(F)c1	0	0.35	16	0	0	0	14	0	-	-	-
COc1ccc(C=NNC(=O)COc2ccccc2-c2ccccc2)cc1	-	0	-	-	-	-	-	-	-	-	-
NC1CCN(c2c(F)cc3c(=O)c(C(=O)O)cn(C4CC4)c3c2Cl)C1 (centres undefined)	98	0.066	97	99	149	102	100	102	101	101	99
CC1CN=C2N1CC(Cc1ccc(O)cc1)N2CCNC(=O)CCC1CCCCC1 (centres undefined)	-	0	-	-	-	-	-	-	-	-	-
Nc1nc(SCc2ccccc2)c2[nH]cnc2n1	0	0	0	0	0	-	-	-	-	-	-
C=CCNC(=S)N/N=C(\C)c1ccccn1	30	-	31	38	0	31	29	25	27	34	32
CCCC(=O)NC(c1cccs1)c1cc(Cl)c2cccnc2c1O (centres undefined)	29	0	27	21	0	23	20	0	11	0	0
